The list is not random: actives were taken first. Their share in the collection is about 3.1%.
PLK1 PBD inh = inhibitors of human PLK1 polo-box domain binding. AID 720504. 2.8% of 360,000 active. Plk1 PBD binding of FITC phosphopeptide, fluorescence polarization. Potency, µM, hits mostly inhibitors. P53350; further: series mostly up to about 57 µM; nearly all actives have a fitted effect of over 65% in size
Target sequence (P53350 whole entry, looked up, the tested form may be a part): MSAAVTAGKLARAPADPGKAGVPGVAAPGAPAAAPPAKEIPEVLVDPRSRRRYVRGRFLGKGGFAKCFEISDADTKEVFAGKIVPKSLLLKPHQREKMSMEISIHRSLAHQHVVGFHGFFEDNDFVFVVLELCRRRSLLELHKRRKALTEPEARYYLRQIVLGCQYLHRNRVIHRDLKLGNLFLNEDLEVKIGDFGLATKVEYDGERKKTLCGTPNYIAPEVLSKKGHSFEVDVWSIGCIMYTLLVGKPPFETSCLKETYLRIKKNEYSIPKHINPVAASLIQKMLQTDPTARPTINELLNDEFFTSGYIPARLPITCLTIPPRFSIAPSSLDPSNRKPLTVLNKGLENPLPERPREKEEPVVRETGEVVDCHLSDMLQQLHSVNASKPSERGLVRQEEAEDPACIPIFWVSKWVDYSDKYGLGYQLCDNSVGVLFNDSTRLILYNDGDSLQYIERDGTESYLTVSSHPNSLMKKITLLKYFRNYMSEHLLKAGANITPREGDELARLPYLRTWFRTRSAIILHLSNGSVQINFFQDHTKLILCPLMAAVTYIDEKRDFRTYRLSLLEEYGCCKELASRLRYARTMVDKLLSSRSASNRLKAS
Vif-APOBEC3F blk = blocks the Vif interaction with APOBEC3F | HeLa A3F-eYFP + Vif (tagged APOBEC3F with the HIV-1 protein that degrades it), YFP fluorescence increase | Potency, µM (doses to about 46.1 µM) | 0.2% of 390,000 active; further: nearly all actives have a fitted effect of over 65% in size
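HeLa cells stably expressing A3F-eYFP plus Vif, plated and incubated overnight at 37 deg C, then exposed to compounds overnight at 37 deg C. Blocked degradation read as raised yellow fluorescence (Ex 488/Em 500-530).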
Vif-A3G inh = inhibitors of Vif-APOBEC3G interaction. Q9HC16. AID 602310. Potency, µM (top dose mostly 46.1 µM), usual class: inhibitors. 0.076% of 410,000 active. HeLa A3G-eYFP + Vif (tagged APOBEC3G with the HIV-1 protein that degrades it), YFP fluorescence, overnight; further: nearly all actives have a fitted effect of over 60% in size
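Read-out is eYFP fluorescence (Ex 488/Em 500-530) from Vif-expressing HeLa A3G-eYFP cells; more signal means A3G escaped Vif-mediated degradation. Cells plated overnight, compound pinned in, incubated overnight at 37 deg C.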
VDR inhibitor = blocks the human vitamin D receptor; Potency, µM, hits mostly inhibitors; 0.93% of 400,000 active; VDR-SRC2-3 peptide fluorescence polarization, 2 h; P11473
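VDR–SRC2-3 interaction, FP format. Cmpds 23 nl via pintool, brief spin, 2 h ambient incubation.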
TSHR antagonist = blocks TSH signaling through the human TSH receptor | P16473 | TSHR-expressing cells, TSH-stimulated cAMP HTRF, 2 h; active compounds read low | activity change, negative = inhibition, % at 11.5 µM | 0.2% of 330,000 active | AID 504810;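 active means activity change below a set negative limit, meaning inhibition stronger than a set level, cut at about -70% in these data; inconclusive means activity change between two set negative limits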
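TSHR-expressing cells were treated with compounds, then stimulated with TSH at EC80 (4nM final) for 2 hours at 37 deg C. Cellular cAMP was measured by HTRF competition between lysate cAMP and cAMP-d2 for a cryptate-labelled anti-cAMP antibody.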
Each line names hits and unclear results; the compound was inactive in the other large screens. Unless noted, the call rests on the fitted dose curve; in most records, active means well fitted curve in the direction sought with a large enough effect; inconclusive means small, poorly fitted or top-dose-only effect, or another doubt; inactive means no such curve, though single readings can be large; an effect the other way counts as inactive or inconclusive.

CC(=O)Oc1ccc(/C=C2/C(=O)N(c3ccccc3)N=C2C)cc1	PLK1 PBD inh 2.1µM, VDR inhibitor inconclusive
CCOC(=O)/C(C#N)=C(C)/C=C1\Sc2ccccc2N1CC	Vif-APOBEC3F blk inconclusive
Nc1ccc2nc(SCc3ccccc3F)sc2c1	PLK1 PBD inh 15µM
O=C(O)COc1ccc2c(c1)O/C(=C\c1ccco1)C2=O	PLK1 PBD inh 24µM
O=C(NC(NC(=S)Nc1ccccc1C(=O)O)C(Cl)(Cl)Cl)c1ccco1 (stereo not drawn)	PLK1 PBD inh 21µM, VDR inhibitor inconclusive
COCc1nnc(NC(=O)CSCc2ccccc2)s1	PLK1 PBD inh 21µM
CNC(=O)c1c(NC(=O)c2ccc(S(=O)(=O)N(C)c3ccccc3)cc2)sc2c1CCN(C(C)C)C2	Vif-APOBEC3F blk 7.1µM, Vif-A3G inh inconclusive, VDR inhibitor inconclusive
COC(=O)C1=C[C@@H](C(=O)OC)[C@@H]2C3=C(C(=O)C2(C)C)[C@H](C)n2c(=O)n(C)c(=O)n2[C@@H]3C1	VDR inhibitor inconclusive (no result: PLK1 PBD inh, Vif-APOBEC3F blk, TSHR antagonist)
O=C(CCN1C(=O)C2C3C=CC(C3)C2C1=O)NCCc1ccccc1 (stereo not drawn)	PLK1 PBD inh 24µM
Cc1cn(CC(=O)NCCc2ccccn2)c(=O)[nH]c1=O	PLK1 PBD inh 21µM (no result: TSHR antagonist)
O=C(Cn1sc2ccccc2c1=O)Nc1ccc(F)cc1	PLK1 PBD inh 3µM (no result: VDR inhibitor, TSHR antagonist)
COc1ccc(C(C)NC(=S)NCc2ccc(F)cc2)cc1 (stereo not drawn)	Vif-APOBEC3F blk inconclusive
Cc1cc(=O)oc2c(CN3CCCC3)c(O)ccc12	none
Cc1nc2cnc(Nc3ccccc3)nc2n(CCc2ccccc2)c1=O	none (no result: PLK1 PBD inh, Vif-APOBEC3F blk, Vif-A3G inh, TSHR antagonist)
O=S(=O)(c1ccc(NC(=S)NCc2ccco2)cc1)N1CCCC1	none
CCc1ccc(NC(=O)C2CCN(c3nn4c(=O)cc(C)nc4s3)CC2)cc1	none (no result: PLK1 PBD inh, TSHR antagonist)
N#CC1=C2SCN(Cc3ccco3)CN2C(=O)CC1c1ccccc1F (stereo not drawn)	PLK1 PBD inh 27µM, VDR inhibitor 32µM
COC(=O)C1C2CC3c4[nH]c5cc(OC)ccc5c4CCN3CC2CC(OC(=O)CC(C)=O)C1OC (stereo not drawn)	Vif-APOBEC3F blk 25.1µM, Vif-A3G inh inconclusive (no result: TSHR antagonist)
O=C1CCCCN1CC(=O)N1CCCC(Nc2ccc(F)c(F)c2)C1 (stereo not drawn)	PLK1 PBD inh 21µM, VDR inhibitor inconclusive
Cc1ccc(C(=O)NCC(=O)NCC(=O)OCC(=O)c2ccc([N+](=O)[O-])cc2)cc1	VDR inhibitor 79µM
COc1ccc(C2=N[C@H](c3ccccc3)CO2)cc1	none (no result: PLK1 PBD inh, Vif-APOBEC3F blk, Vif-A3G inh, TSHR antagonist)
COc1cc(/C=C2/C(=O)N(c3cccc(Br)c3)N=C2C)cc(OC)c1O	PLK1 PBD inh inconclusive, VDR inhibitor inconclusive
O=C(O)C1=C(OCc2ccc(F)c(F)c2)C(=O)NCC1	PLK1 PBD inh 27µM, VDR inhibitor 79µM
CC(C)(C)C(=O)C[n+]1cccc(C(N)=O)c1	PLK1 PBD inh 30µM
OCCNC(=S)NCCc1ccccc1	none
O=C(Cn1sc2ccccc2c1=O)Nc1ccc(Cl)cc1	PLK1 PBD inh 5.3µM (no result: VDR inhibitor, TSHR antagonist)
O=C1/C(=C/c2ccc(O)c(O)c2)SC(=S)N1Nc1ccccc1	Vif-APOBEC3F blk inconclusive
COCc1nnc(NC(=O)CSc2ccccc2)s1	none
COC(=O)Cn1c(C)c(/C=C/c2cc[n+](C)cc2)c2ccccc21	Vif-APOBEC3F blk 11µM, Vif-A3G inh inconclusive
O=C(O)c1ccccc1NS(=O)(=O)c1ccc(NN=Cc2ccc(F)cc2)c([N+](=O)[O-])c1	PLK1 PBD inh 23.8µM
CC1CCN(CCCCOc2ccccc2F)CC1	PLK1 PBD inh 30µM, VDR inhibitor inconclusive
CCOC(=O)c1c(C)nn(-c2ccc(NC(=O)/C=C/C(=O)O)cc2)c1C	none
CCCCN(C(=O)c1ccc(-c2ccc(Cl)cc2)o1)c1c(N)n(CCCC)c(=O)[nH]c1=O	Vif-APOBEC3F blk inconclusive, Vif-A3G inh inconclusive, VDR inhibitor 70.8µM
CCOC(=O)C1CCN(Cc2ccc(O)c3ncccc23)CC1	PLK1 PBD inh 27µM
COc1ccc2c(c1)O[C@H](c1ccc3c(c1)OCO3)[C@@H](OC(=O)NS(=O)(=O)c1ccc(C)cc1)C2=O	none (no result: PLK1 PBD inh, Vif-APOBEC3F blk, Vif-A3G inh, TSHR antagonist)
CC(C)(C)Cc1nnc(NC(=O)Cc2cccs2)s1	PLK1 PBD inh 19µM
Cc1ccc(S(=O)(=O)c2c(N)n(CCCN(C)C)c3nc4ccccc4nc23)cc1	none
O=C(NCc1ccncc1)c1ccc(Oc2ccccc2)cc1	PLK1 PBD inh 10.6µM
